# In PubChem BioAssay (Tox21):
# “And” between values parts separate entries of the source, which are not always exact repeats. Identical values can stand only once. Unmarked numbers belong to inactive results. The source made the active and inactive calls. Unless noted, the call rests on the fitted dose curve; in most records, active means well fitted curve in the direction sought with a large enough effect in the repeat runs; inconclusive means weak or mixed curves; inactive means no such curve, though single readings can be large; an effect the other way counts as inactive or inconclusive.
# Key:
# [1] = qHTS assay to identify small molecule antagonists of the glucocorticoid receptor (GR) signaling pathway - cell viability counter screen (AID 720693); further: nearly all actives have a fitted effect of over 55% in size; further: potency means the concentration at half of the fitted maximal effect
# [2] = qHTS assay for identifying genotoxic compounds that show differential cytotoxicity against isogenic chicken DT40 cell lines with known DNA damage response pathways - wild type cell line (AID 743012); further: nearly all actives have a fitted effect of over 60% in size; further: potency means the concentration at half of the fitted maximal effect
# Summary of the method: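 Using parental DT40 (300 cells/well), compounds delivered in DMSO incubate 40 h at 37 C/5% CO2. CellTiter-Glo reagent then stands 30 min at room temperature, and luminescence gives cell viability.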
# [3] = qHTS assay for identifying genotoxic compounds that show differential cytotoxicity against isogenic chicken DT40 cell lines with known DNA damage response pathways - Rev3 mutant cell line (AID 743014); further: nearly all actives have a fitted effect of over 55% in size; further: potency means the concentration at half of the fitted maximal effect
# [4] = qHTS assay for identifying genotoxic compounds that show differential cytotoxicity against isogenic chicken DT40 cell lines with known DNA damage response pathways - Rad54/Ku70 mutant cell line (AID 743015); further: nearly all actives have a fitted effect of over 60% in size; further: potency means the concentration at half of the fitted maximal effect
# [5] = qHTS assay to identify small molecule antagonists of the androgen receptor (AR) signaling pathway - cell viability counter screen (AID 743033; further: nearly all actives have a fitted effect of over 45% in size; further: potency means the concentration at half of the fitted maximal effect)
# [6] = target: Androgen receptor (Homo sapiens) (UniProt P10275); assay: qHTS assay to identify small molecule agonists of the androgen receptor (AR) signaling pathway (AID 743036; active means well fitted activation curve with a large enough effect in the signal ratio in the repeat runs, with a control signal flat, not every such curve was filed as active; inconclusive means weak or mixed curves, or effect the other way; inactive means no such curve, though single readings can be large or run the other way; the % refers to the signal ratio)
# Summary of the method: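 Screening used 2,000 AR-bla HEK293 cells per well, treated 16 h at 37C with test compounds in DMSO alongside positive and DMSO-only controls; beta-lactamase activity was then read by LiveBLAzer B/G FRET fluorescence after 2 h at room temperature.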
# [7] = target: Androgen receptor (Homo sapiens) (UniProt P10275); assay: qHTS assay to identify small molecule agonists of the androgen receptor (AR) signaling pathway using the MDA cell line (AID 743040; further: nearly all actives have a fitted effect of over 20% in size)
# Summary of the method: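 MDA-kb2 breast carcinoma cells carrying MMTV-luciferase (responsive to AR and GR), plated 5 h then treated 16 h with compounds at 37C, 0% CO2. Read-out was ONE-Glo luminescence after 30 min at room temperature.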
# [8] = qHTS assay to identify small molecule antagonists of the androgen receptor (AR) signaling pathway using the MDA cell line - cell viability counter screen (AID 743041; further: nearly all actives have a fitted effect of over 45% in size; further: potency means the concentration at half of the fitted maximal effect)
# Summary of the method: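 MDA-kb2 AR-luc cells (MMTV-luciferase, AR/GR responsive) treated with compounds plus R1881 agonist for 16 h at 37C. CellTiter-Fluor added at 15.5 h; fluorescence read after 30 min in the same wells.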
# [9] = qHTS assay to identify small molecule antagonists of the thyroid receptor (TR) signaling pathway - cell viability counter screen (AID 743064); further: nearly all actives have a fitted effect of over 50% in size; further: potency means the concentration at half of the fitted maximal effect
# Summary of the method: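 Viability of T3-stimulated (1 nM final) GH3.TRE-Luc cells is measured by CellTiter-Fluor fluorescence after 23.5 h compound exposure at 37 °C plus 30 min reagent incubation.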
# [10] = qHTS assay to identify small molecule antagonists of the thyroid receptor (TR) signaling pathway (AID 743065); further: nearly all actives have a fitted effect of over 55% in size; further: potency means the concentration at half of the fitted maximal effect
# Summary of the method: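 GH3.TRE-Luc rat pituitary cells (two TREs driving luciferase) were dosed with compound, then stimulated with 1 nM T3 (final) for 23.5 h at 37 C. ONE-Glo luminescence was the read-out, with CellTiter-Fluor fluorescence as the cytotoxicity counter-screen.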
# [11] = tested on: thyroid hormone receptor (rat, GH3 cells); assay: qHTS assay to identify small molecule agonists of the thyroid receptor (TR) signaling pathway (AID 743066; calls by dose curve)
# [12] = target: Estrogen receptor (Homo sapiens) (UniProt P03372); assay: qHTS assay to identify small molecule antagonists of the estrogen receptor alpha (ER-alpha) signaling pathway (AID 743069; active means well fitted curve in the direction sought with a large enough effect in the signal ratio in the repeat runs, not every such curve was filed as active; inconclusive means weak or mixed curves, or effect the other way; inactive means no such curve, though single readings can be large or run the other way; the % refers to the signal ratio; further: potency means the concentration at half of the fitted maximal effect)
# Summary of the method: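 HEK293 ER-alpha-UAS-bla GripTite cells, held overnight in 2% charcoal-stripped FBS, 5,000 cells/well, preincubated 4 h, then compound plus 17beta-estradiol for 18 h at 37C. Beta-lactamase read by LiveBLAzer B/G FRET substrate, 2 h at room temperature.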
# [13] = qHTS assay to identify small molecule antagonists of the estrogen receptor alpha (ER-alpha) signaling pathway - cell viability counter screen (AID 743074; calls by dose curve;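 further: HEK293 cells carrying ER-alpha-UAS-bla reporter stimulated with 17beta-estradiol; nearly all actives have a fitted effect of over 45% in size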; further: potency means the concentration at half of the fitted maximal effect)
# [14] = target: Estrogen receptor (Homo sapiens) (UniProt P03372); assay: qHTS assay to identify small molecule agonists of the estrogen receptor alpha (ER-alpha) signaling pathway (AID 743075; calls by dose curve; further: potency means the concentration at half of the fitted maximal effect); details: HEK293 ER-alpha-UAS-bla, beta-lactamase FRET ratio, 18 h; activation: at 70.1 µM (top of the series)
# [15] = target: Estrogen receptor (Homo sapiens) (UniProt P03372); assay: qHTS assay to identify small molecule agonists of the estrogen receptor alpha (ER-alpha) signaling pathway using the BG1 cell line (AID 743079); details: BG1Luc4E2 cells, ERE-luciferase agonist, 22 h; at 70.3 µM (top of the series); further: nearly all actives have a fitted effect of over 20% in size
# [16] = qHTS assay to identify small molecule antagonists of the estrogen receptor alpha (ER-alpha) signaling pathway using the BG1 cell line (AID 743080; calls by dose curve;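 further: BG1 cells stimulated with 17beta-estradiol alongside compound; nearly all actives have a fitted effect of over 25% in size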; further: potency means the concentration at half of the fitted maximal effect)
# Summary of the method: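 After 5 days in phenol-red-free 10% charcoal-stripped FBS medium, BG1-Luc-4E2 cells were seeded, left 24 h at 37 C, co-treated with compounds and 17beta-estradiol for 21.5 h, then assayed for viability and luciferase.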
# [17] = qHTS assay to identify small molecule antagonists of the estrogen receptor alpha (ER-alpha) signaling pathway using the BG1 cell line - cell viability counter screen (AID 743081);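 further: compound given together with 17beta-estradiol as the ER stimulus; nearly all actives have a fitted effect of over 45% in size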; further: potency means the concentration at half of the fitted maximal effect
# [18] = target: Aromatase (Homo sapiens) (UniProt P11511); assay: qHTS assay to identify aromatase inhibitors (AID 743083); further: nearly all actives have a fitted effect of over 55% in size; further: potency means the concentration at half of the fitted maximal effect
# [19] = target: Androgen receptor (Homo sapiens) (UniProt P10275); assay: qHTS assay to identify small molecule antagonists of the androgen receptor (AR) signaling pathway (AID 743035; active means well fitted inhibition curve with a large enough effect in the signal ratio in the repeat runs, not every such curve was filed as active; inconclusive means weak or mixed curves, or effect the other way; inactive means no such curve, though single readings can be large or run the other way; the % refers to the signal ratio; further: potency means the concentration at half of the fitted maximal effect)
# Summary of the method: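 Using qHTS, AR-UAS-bla GripTite HEK293 cells received compound, then R1881, and were cultured 16 h at 37C/5% CO2 before a 2 h room-temperature LiveBLAzer B/G FRET substrate step and fluorescence measurement.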
# [20] = target: Androgen receptor (Homo sapiens) (UniProt P10275); assay: qHTS assay to identify small molecule antagonists of the androgen receptor (AR) signaling pathway using the MDA cell line (AID 743042; further: nearly all actives have a fitted effect of over 55% in size; further: potency means the concentration at half of the fitted maximal effect)
# Summary of the method: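 MDA-kb2 breast carcinoma cells carrying MMTV-luciferase (AR/GR responsive) were co-treated with compounds and the agonist R1881 for 16 h at 37C. Inhibition read as ONE-Glo luminescence; CellTiter-Fluor fluorescence measured in parallel for cytotoxicity.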
# On the % scale 0 is the no-effect control and ±100 the full control effect.
# Sequence of Aromatase (Homo sapiens) (P11511 whole entry, looked up): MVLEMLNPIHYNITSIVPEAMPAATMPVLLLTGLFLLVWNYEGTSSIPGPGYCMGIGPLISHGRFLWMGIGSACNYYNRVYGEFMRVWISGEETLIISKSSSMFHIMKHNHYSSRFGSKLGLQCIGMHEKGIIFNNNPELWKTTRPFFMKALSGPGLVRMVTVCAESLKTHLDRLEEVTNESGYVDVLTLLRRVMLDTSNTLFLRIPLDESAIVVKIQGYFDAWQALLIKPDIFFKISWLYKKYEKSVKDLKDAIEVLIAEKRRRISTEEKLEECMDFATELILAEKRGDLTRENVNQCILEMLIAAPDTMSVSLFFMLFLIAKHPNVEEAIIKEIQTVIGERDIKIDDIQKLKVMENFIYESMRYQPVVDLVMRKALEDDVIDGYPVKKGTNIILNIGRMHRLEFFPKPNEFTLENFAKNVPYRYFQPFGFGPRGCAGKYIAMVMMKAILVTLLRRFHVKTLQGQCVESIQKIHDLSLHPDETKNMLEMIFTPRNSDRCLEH
# Sequence of Androgen receptor (Homo sapiens) (P10275 whole entry, looked up): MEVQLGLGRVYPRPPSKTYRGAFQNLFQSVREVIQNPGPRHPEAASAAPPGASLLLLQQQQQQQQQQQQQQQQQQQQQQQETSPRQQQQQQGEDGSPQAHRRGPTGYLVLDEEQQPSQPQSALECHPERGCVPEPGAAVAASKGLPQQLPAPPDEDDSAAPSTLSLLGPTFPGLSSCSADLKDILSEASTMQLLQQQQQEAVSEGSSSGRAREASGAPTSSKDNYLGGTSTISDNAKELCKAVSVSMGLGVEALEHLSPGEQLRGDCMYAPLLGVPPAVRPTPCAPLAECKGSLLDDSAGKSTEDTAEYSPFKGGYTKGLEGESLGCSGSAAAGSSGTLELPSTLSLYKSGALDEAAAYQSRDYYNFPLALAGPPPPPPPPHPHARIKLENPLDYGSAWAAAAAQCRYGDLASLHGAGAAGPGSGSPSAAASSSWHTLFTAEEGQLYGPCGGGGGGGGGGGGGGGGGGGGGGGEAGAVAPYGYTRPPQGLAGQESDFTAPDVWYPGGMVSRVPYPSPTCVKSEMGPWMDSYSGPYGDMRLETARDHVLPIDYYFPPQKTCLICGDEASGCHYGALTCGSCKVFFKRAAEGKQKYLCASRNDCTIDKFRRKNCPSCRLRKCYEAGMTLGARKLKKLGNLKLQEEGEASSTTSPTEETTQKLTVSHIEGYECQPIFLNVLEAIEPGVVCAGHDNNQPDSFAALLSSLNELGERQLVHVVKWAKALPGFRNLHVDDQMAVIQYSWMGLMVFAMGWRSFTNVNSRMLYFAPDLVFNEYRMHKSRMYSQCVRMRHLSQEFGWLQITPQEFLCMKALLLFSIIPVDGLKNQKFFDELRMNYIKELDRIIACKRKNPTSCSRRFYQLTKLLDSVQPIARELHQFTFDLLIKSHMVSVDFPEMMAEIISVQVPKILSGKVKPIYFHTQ
# Sequence of Estrogen receptor (Homo sapiens) (P03372 whole entry, looked up): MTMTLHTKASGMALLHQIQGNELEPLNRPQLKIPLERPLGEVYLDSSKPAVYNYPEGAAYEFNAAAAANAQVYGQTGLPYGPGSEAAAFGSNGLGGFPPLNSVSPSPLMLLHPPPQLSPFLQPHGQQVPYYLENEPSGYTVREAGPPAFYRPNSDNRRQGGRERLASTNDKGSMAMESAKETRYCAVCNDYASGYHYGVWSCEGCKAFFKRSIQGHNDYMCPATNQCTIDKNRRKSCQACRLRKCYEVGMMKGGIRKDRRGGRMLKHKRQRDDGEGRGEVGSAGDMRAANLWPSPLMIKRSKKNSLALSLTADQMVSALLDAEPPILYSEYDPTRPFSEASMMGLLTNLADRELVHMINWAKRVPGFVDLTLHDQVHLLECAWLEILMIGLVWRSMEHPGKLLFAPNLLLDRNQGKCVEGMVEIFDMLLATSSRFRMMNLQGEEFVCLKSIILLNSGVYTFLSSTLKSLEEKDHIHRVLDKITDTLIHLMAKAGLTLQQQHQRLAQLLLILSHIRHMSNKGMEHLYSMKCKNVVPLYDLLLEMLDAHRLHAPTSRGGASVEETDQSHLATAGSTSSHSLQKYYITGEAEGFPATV
SMILES,Potency [1],Potency [2],Potency [3],Potency [4],Potency [5],Potency [6],Potency [7],Potency [8],Potency [9],Potency [10],Potency [11],Potency [12],Potency [13],Potency [14],activation [15],Potency [16],Potency [17],Potency [18],Potency [19],Potency [20]
CCCCN1CCCC[C@H]1C(=O)Nc1c(C)cccc1C,inactive,inactive,inactive,inactive,inactive,inactive,inactive,inactive,inactive,inactive,inactive,inactive,inactive,inactive,-9.26%,inactive,inactive,inactive,,
CC(C)(C)C(=O)OCOC(=O)C1N2C(=O)CC2S(=O)(=O)C1(C)C (stereo not given),inactive,inactive,inactive,inactive,inactive,inactive,inactive,inactive,inactive,inactive,inactive,3.38 µM [inconclusive] (active),inactive,inactive,-1.04%,inactive,inactive,inactive,6.74 µM (active),inactive
CCCCCCCCCCn1cc[n+](CCCCCCCCCC)c1C,13.8 µM (active),0.273 µM (active),0.109 µM (active),0.122 µM (active),4.37 µM (active),,inactive,24.4 µM (active),6.87 µM (active),3.86 µM (active),,61.7 µM [cytotoxic] (active),19.5 µM (active),,,8.64 µM (active),48.6 µM (active),5.45 µM (active),,2.17 µM (active)
C[C@H]1[C@H]2CC[C@H]3[C@@H]4CC=C5C[C@@H](N(C)C)CC[C@]5(C)[C@H]4CC[C@]23CN1C,inactive,15 µM (active),11.9 µM (active),16.8 µM (active),inactive,inactive,inactive,inactive,inactive,inactive,inactive,,inactive,,,,,inactive,,
Cc1ccc(O)c2ncccc12,inactive,2.11 µM (active),2.98 µM (active),4.73 µM (active),16.9 µM (active),inactive,inactive,18.8 µM (active),6.68 µM (active),6.68 µM (active),,,inactive,inactive,,inactive,,13.3 µM (active),26.8 µM (active),13.3 µM (active)
CCCCCCCCCCCCCCCC(=O)OC[C@H](O)[C@H]1OC(=O)C(O)=C1O,inactive,inactive,inactive,inactive,inactive,inactive,inactive,inactive,inactive,inactive,inactive,inactive,inactive,inactive,0.436% and 6.85%,inactive,inactive,inactive,inactive,inactive
Cc1cc(O)c(C(C)(C)C)cc1C(C)(C)C,43.6 µM (active),10.9 µM (active),6.86 µM (active),13.7 µM (active),21.9 µM (active),,inactive,43.3 µM (active),24.3 µM (active),21.7 µM (active),inactive,,17.4 µM (active),,,,inactive,54.5 µM (active),,54.5 µM (active)
COc1cccc2c1C(=O)c1c(O)c3c(c(O)c1C2=O)C[C@@](O)(C(=O)CO)C[C@@H]3O[C@H]1C[C@H](N)[C@H](O[C@@H]2CCCCO2)[C@H](C)O1,21.3 µM (active),0.188 µM (active),0.237 µM (active),0.0298 µM (active),inactive,,inactive,,1.68 µM (active),0.841 µM (active),,,inactive,4.25 µM [activator] (active),,,9.44 µM (active),inactive,8.49 µM (active),4.22 µM (active)
Fc1ccc([C@@H]2CCNC[C@H]2COc2ccc3c(c2)OCO3)cc1,inactive,3.76 µM (active),7.5 µM (active),7.5 µM (active),8.49 µM (active),,inactive,18.8 µM (active),11.9 µM (active),10.6 µM (active),,,,inactive,,inactive,,,13.4 µM (active),21.1 µM (active)
O=S1(=O)CC(Cl)(Cl)C(Cl)(Cl)C1,9.77 µM (active),0.122 µM (active),0.172 µM (active),0.154 µM (active),4.36 µM (active),,inactive,13.7 µM (active),1.93 µM (active),1.37 µM (active),,21.9 µM [inconclusive] (active),49 µM (active),12.3 µM [inconclusive] (active),,,30.6 µM (active),1.93 µM (active),,2.17 µM (active)
CCCCC(CC)CN=C(N)NC(N)=NCCCCCCN=C(N)NC(N)=NCC(CC)CCCC (stereo not given),19 µM (active),8.41 µM (active),11.9 µM (active),10.6 µM (active),13.4 µM (active),,inactive,26.6 µM (active),7.5 µM (active),6.68 µM (active),,,10.7 µM (active),,,,,18.8 µM (active),,16.8 µM (active)
